# Hit rate of the full screen: of about 110,000 compounds, about 80 (0.07%) were called active. The entries come from a sample that favours actives as a whole. Unmarked numbers belong to inactive results.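 The calls were made as follows: active = inhibition above the mean of the plate negative controls plus 5 SD (cut at about 13% in these data); inactive = the rest.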
# Assay: inhibitors of macrophage phagocytosis, primary screen, imaging, J774A.1 cells, IgG beads (AID 1029);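 also: phagocytic index as fraction of beads internalized from green versus red external bead signal; plate controls were DMSO negative control for no effect and cytochalasin-D positive control for full effect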
# Conditions: J774A.1 macrophage IgG-bead phagocytosis, at 5 µM, active compounds read high
row,Structure (SMILES),inhibition [%]
1,COCCCNC(=S)NC(=O)c1ccccc1,-6.86
2,CCNc1ccc(C(=O)OCC(=O)N2c3ccccc3NC(=O)C2(C)C)cc1[N+](=O)[O-],-2.95
3,CCCOC(=O)c1ccc(N2C(=O)c3ccccc3C2=O)cc1,-13.4
4,CC(CC(=O)N1CCN(c2ccccc2)CC1)c1ccccc1 (stereo unspecified),-3.13
5,S=C(NCc1ccc(Cl)cc1)NC1CCCCC1,-3.92
6,CCc1ccc(C2C(C#N)=C(N)N(N(C)C)C3=C2C(=O)CCC3)s1 (stereo unspecified),-3.98
7,O=C(O)c1ccc2c(c1)C(=O)N(NC(=O)c1ccc(O)cc1)C2=O,-5.14
8,Cc1ccc(NC(=O)CC2S/C(=N/N=C3\CCCc4ccccc43)NC2=O)cc1 (stereo unspecified),-6.09
9,C/C(=N\NC(=O)c1ccc(CSc2nc(C)cc(C)n2)cc1)C1CCCCC1,-4.86
10,CCN(CC)S(=O)(=O)c1cc([N+](=O)[O-])ccc1N=Nc1c(O)n(C)c2ccccc12,-7.04
11,COCCn1c(SCC(=O)Nc2ccc3c(c2)CCC3)nc2ccccc2c1=O,-6.84
12,CCCCCNC(=O)c1cccnc1SCC(=O)Nc1ccccc1OC,-7.81
13,O=[N+]([O-])c1cccc(C2=NCCS2)c1,0.05
14,COCCNc1cc(NCCOC)c([N+](=O)[O-])cc1[N+](=O)[O-],-0.9
15,Cc1ccc(C(=O)NC(C)c2ccccc2)cc1Br (stereo unspecified),-1.23
16,C=CCn1c(SCc2ccc(Cl)c(Cl)c2)nnc1C(CO)NC(=O)c1ccc(OC)cc1 (stereo unspecified),-2.58
17,CCC(NC(=O)c1ccccc1NC(=O)c1ccccc1)C(=O)NNC(=O)CSc1nc2ccccc2o1 (stereo unspecified),-1.59
18,CCOc1ccccc1N1CCN(C(=S)Nc2ccc(S(N)(=O)=O)cc2)CC1,-1.85
19,O=C1NC(c2ccccc2)CCC1(Cl)Cl (stereo unspecified),2.89
20,Cc1ccc(S(=O)(=O)N(Cc2ccc(Cl)cc2)c2ccccc2C(=O)NCc2cccnc2)cc1,-8.82
21,S=C(NCC1COc2ccccc2O1)Nc1ccc(Br)cc1 (stereo unspecified),-5.67
22,COC(=O)c1ccccc1NS(=O)(=O)c1ccc2[nH]c(=O)[nH]c2c1,-2.75
23,CC(=O)Nc1ccc(S(=O)(=O)NC2(C(F)(F)F)C(=O)Nc3c2c(=O)[nH]c(=O)n3Cc2ccccc2)cc1 (stereo unspecified),-1.92
24,Cc1cc(NCc2ccco2)n2c(nc3ccccc32)c1C#N,-1.3
25,Cc1scc(C(=O)NNC(=S)NCc2ccccc2)c1C,-4.2
26,Cc1nn(-c2ccccc2)c2c1C(c1cccc([N+](=O)[O-])c1)N(c1ccccc1)C(=O)N2 (stereo unspecified),-9.61

# — PubChem BioAssay AID1029 (Sanford-Burnham Center for Chemical Genomics, 2008)
